Compound activity from PubChem.
FadD28 binding: inhibitors of Mycobacterium tuberculosis FadD28 bisubstrate binding; inhibition, % at 12.5 µM; AID 588549; FadD28 bisubstrate probe binding, fluorescence polarization; 360,000 compounds, 0.22% hits; in the data active = inhibition above about 8.5%, passing the limit was not always enough; inconclusive = no clear call, values can overlap the other calls
Mtb hypoxia rep: Mtb hypoxia fluorescent reporter inhibition | M. tuberculosis hypoxia-regulated fluorescent reporter, fluorescence | fluorescence inhibition, % (concentration not given with the values) | 300,000 compounds, 0.1% hits | AID 1159583; in the data active = fluorescence inhibition mostly above about 23%, no sharp cut-off; inactive = mostly below about 17%
Mtb BioA inh: inhibitors of Mycobacterium tuberculosis BioA enzyme; 360,000 compounds, 0.096% hits; AID 602481; inhibition, % at 9.99 µM; purified M. tuberculosis BioA enzyme, plate reader; in the data active = inhibition above about 40%; inconclusive = no clear call, values can overlap the other calls
DUSP3 inh: DUSP3 (human) phosphatase inhibition. P51452. inhibition, % at 13.3 µM. 290,000 compounds, 0.52% hits. recombinant VHR phosphatase, pNPP absorbance. AID 1654; in the data active = inhibition above about 50%
Target sequence (P51452 whole entry, looked up): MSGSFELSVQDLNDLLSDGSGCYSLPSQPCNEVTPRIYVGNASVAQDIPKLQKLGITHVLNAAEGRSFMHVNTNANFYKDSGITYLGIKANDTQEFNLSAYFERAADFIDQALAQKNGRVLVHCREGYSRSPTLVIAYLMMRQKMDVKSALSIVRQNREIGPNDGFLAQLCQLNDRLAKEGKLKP
SARS 3CLpro inh-1: SARS-CoV 3CLpro protease inhibition. inhibition, % at 6 µM. P0C6X7. 290,000 compounds, 0.14% hits. AID 1706. recombinant SARS-CoV 3CLpro, quenched FRET peptide cleavage; in the data active = inhibition above about 12%
SARS 3CLpro inh-2: SARS 3CLpro inhibition, confirmation assay | AID 1879 | 380 compounds, 36% hits | QFRET protease activity assay | shares compounds with SARS 3CLpro inh-1 | inhibition, % at 6 µM; in the data active = inhibition above about 13%
A number is an active result; 0 = inactive; ? = inconclusive; - = not tested or not shown. Only some compounds are listed: those with a hit (about 0.7% of all), similar ones and a draw of the others.

SMILES	FadD28 binding	Mtb hypoxia rep	Mtb BioA inh	DUSP3 inh	SARS 3CLpro inh-1	SARS 3CLpro inh-2
Cc1c(C(=O)N2CCCC2)oc2c1-c1nn(CC(=O)NCCCN3CCCCC3)cc1CC2	0	0	-	0	0	-
O=C(O)/C(=C\c1ccc(F)cc1)c1ccc(-c2ccccc2)cc1	0	0	-	0	13.0	0
CCN(CC)C(=O)Cn1cc(/C=C2\C(=O)NC(=O)N(c3ccccc3F)C2=O)c2ccccc21	0	0	0	0	17	23
O=C(NCc1ccco1)C(c1ccco1)N(CCc1ccccc1)C(=O)Cn1nnc2ccccc21 (centres undefined)	0	-	0	0	26	28
CCn1nc(-c2ccccc2)nc2c(=O)n(C)c(=O)nc1-2	-	0	-	0	16.8	36.6
O=C(NCc1ccco1)C(c1ccco1)N(Cc1cccs1)C(=O)Cn1nnc2ccccc21 (centres undefined)	0	0	0	0	14	0
O=C(C1=CC(c2coc3ccccc3c2=O)CC(OCCCCO)O1)N1CCN(Cc2ccccc2)CC1 (centres undefined)	-	0	-	-	-	-
O=C(Oc1ccc(Cl)cc1N1C(=O)CCC1=O)c1ccco1	0	-	0	0	15	18
NC(Cc1ccc(O)cc1)c1nnc(C(CC(=O)O)NC(=O)C2CCNCC2)o1 (centres undefined)	-	0	-	-	-	-
NCCCCC1CNC(=O)C(=O)N1CCc1cccc2ccccc12 (centres undefined)	-	0	-	-	-	-
O=C(CSc1ccccn1)Nc1nonc1[N+](=O)[O-]	0	-	0	0	41.1	48.8
O=C(NCCNS(=O)(=O)c1ccccc1)c1ccc([N+](=O)[O-])cc1	0	0	0	58	0	-
CCc1nc2ccc(C(=O)NCCCn3ccnc3)cn2c1N(C)Cc1ccc(OC)cc1	0	-	0	-	-	-
CCC(=O)Nc1cccc(C2=NOC3(C2)CC(C(N)=O)N(C(=O)c2ccc(OC)cc2)C3)c1 (centres undefined)	-	0	-	-	-	-
CC1=Nc2ccccc2/C1=C/c1c(N)n2c(S(=O)(=O)C(C)C)nsc2nc1=O	0	0	0	0	0	-
Cc1ccc(C=NN(Cc2ccccc2)c2ccccc2)o1	-	0	-	-	-	-
CCOC(=O)c1ccc(NC(=O)c2nc[nH]c2C(=O)NC(CC(C)C)C(=O)OCc2ccccc2)cc1 (centres undefined)	-	0	-	-	-	-
CCOc1ccc(C2C(C(=O)c3ccc(C)o3)=C(O)C(=O)N2c2nc(C)c(C(=O)OC)s2)cc1 (centres undefined)	0	0	0	0	12	0
CCn1c(SCC(=O)N2CCc3ccccc32)nnc1-c1ccncc1	0	0	0	0	0	-
COc1ccc2c(c1)OCC1C2N2C(=O)CN(Cc3ccc(F)cc3)C(=O)[C@@]2(C)C1c1ccccc1 (some centres undefined)	-	0	-	-	-	-
COc1ccc(CN2C(=O)/C(=C/c3ccc(-c4ccc(Cl)c(C(=O)O)c4)o3)SC2=S)cc1	-	-	-	0	0	-
Cc1c(C(=O)N2CCCCC2)c(S(=O)(=O)N(C)Cc2ccco2)c(C)n1C	0	0	0	0	0	-
CC(C)CC(CO)N1CCN(CCCc2ccccc2)CCC1=O (centres undefined)	-	0	-	-	-	-
CC(C)C1COC(NC2=NC(C(C)C)CO2)=N1 (centres undefined)	-	0	-	-	-	-
Nc1c(C(O)(C(F)(F)F)C(F)(F)F)cc(C(O)(C(F)(F)F)C(F)(F)F)c2ccccc12	0	0	0	0	14.4	0
SMILES	FadD28 binding	Mtb hypoxia rep	Mtb BioA inh	DUSP3 inh	SARS 3CLpro inh-1	SARS 3CLpro inh-2
Cc1cc(Cl)ccc1OC(C)C(=O)Nc1ccc(S(=O)(=O)Nc2cnc3ccccc3n2)cc1 (centres undefined)	0	-	0	0	12.4	0
CCC(C)c1ccc(N(C(=O)c2ccco2)C(C(=O)NC2CCCC2)c2cccnc2)cc1 (centres undefined)	0	0	-	0	74.9	74.9
Cc1snc(S(=O)(=O)/C(C#N)=N/Nc2cccc(C(F)(F)F)c2)c1C#N	0	-	0	0	15.5	0
N#C/C(=C\c1ccc2c(c1)OCO2)C(N)=S	0	0	0	0	0	-
CCc1ccc(N(C(=O)c2ccco2)C(C(=O)NC2CCCC2)c2cccnc2)cc1 (centres undefined)	0	0	-	0	16.1	0
CC(CC(=O)NC(C)(C)C)=NNC(=O)c1ccccc1N	-	0	-	-	-	-
CC1(C)C2CC=C(/C=N/NC(=S)Nc3cccnc3)C1C2 (centres undefined)	0	-	-	0	15.3	38.7
CC(C)c1ccc(N(C(=O)c2ccco2)C(C(=O)NC2CCCC2)c2ccncc2)cc1 (centres undefined)	-	0	0	0	0	-
COC(=O)[C@@]1(Cc2ccc(F)cc2)C2c3cc(C(=O)N(C)C)n(CCc4ccccn4)c3CC2CN1C(=O)c1ccccc1 (some centres undefined)	-	0	-	-	-	-
CC(=NNC(=S)NC1CCCCC1)c1cccc(C(F)(F)F)c1	-	0	-	-	-	-
Cc1noc(-c2ccc(Cl)cc2)c1C(=O)ON=C(N)c1ccc(C(C)(C)C)cc1	-	0	-	-	-	-
Cc1ccccc1NC1=C/C(=N\S(=O)(=O)c2ccc(C(=O)O)cc2)c2ccccc2C1=O	0	0	0	0	15.8	0
Cc1nc(-c2ccc(S(=O)(=O)N3CCN(c4ccccc4)CC3)cc2)co1	0	0	0	0	12.4	0
COc1ccc(N2C(=O)N3C(c4ccc(Cl)cc4)C4C(=O)N(C5CCCCC5)C(=O)C4[C@]3(C)C2=O)cc1 (some centres undefined)	-	0	-	-	-	-
CCOC(=O)c1oc2nc(CC(C)C)c3c(c2c1N)CCCC3	0	0	0	0	13.3	0
COc1ccccc1-n1c(C)c(C(=O)O)c2cc(OC)c3ccccc3c21	?	0	0	0	13.7	0
O=C(NCc1ccco1)C(c1cccs1)N(Cc1ccccc1)C(=O)Cn1nnc2ccccc21 (centres undefined)	0	-	0	0	20	29
O=C(O)c1ccc2c(c1)C1C=CCC1C(c1cc3c(cc1Br)OCO3)N2 (centres undefined)	0	0	-	0	0	-
O=C1N/C(=N/S(=O)(=O)Cc2ccccc2)S/C1=C/c1ccc2c(c1)OCO2	0	0	0	0	13	0
COc1cccc(-n2nnc3c(=O)n(CC=Cc4ccccc4)cnc32)c1	-	0	-	-	-	-
COCCNC(=O)C(c1ccc(C)o1)N(C(=O)Cn1nnc2ccccc21)c1ccccc1 (centres undefined)	0	0	0	0	14	0
COc1cc(/C=N/NC(=O)c2cc[n+]([O-])cc2)cc(OC)c1OC	0	-	0	55.5	0	-
O=c1[nH]c(N/N=C\c2ccc(F)cc2)nc2ccccc12	0	-	-	57	0	-
Cc1cc(C(=O)NC2CCCc3c2cnn3-c2ccc(C(C)(C)C)cc2)n[nH]1 (centres undefined)	0	0	0	0	13.2	0
C#CCNC(=O)C1=CC(c2cn(C(C)=O)c3ccccc23)CC(OCCCCO)O1 (centres undefined)	-	0	-	-	-	-
CCN(c1ccccc1)S(=O)(=O)c1nnc(NC(=O)c2ccccc2OC)s1	0	0	0	0	13	0
Cc1ccc(Nc2nc(N)c([N+](=O)[O-])c(N3CCC(C)CC3)n2)cc1C	0	-	0	0	0	-
O=C(/C=C/c1ccccc1Cl)Nc1cccnc1	0	0	0	0	16.4	20.7
O=C(Cn1nnc2ccccc21)N/N=C\c1cccs1	0	-	-	0	13.7	16.5
